Source: PubChem
Sampled rows, rich in hits. Any-hit rate of the full collection: about 7.5%.
Rab9 promoter act – activators of Rab9 promoter. Potency, µM (series often up to 9.22 µM), for the others: top-dose activation, negative = inhibition, usual class: activators. Huh7 Rab9 promoter-luciferase reporter, luminescence, 24 h. actives 2.8% (n = 320,000); also: % of control where 0% means no effect; nearly all actives have a fitted effect of over 60% in size
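Luminescence read-out: Huh7 cells stably expressing Rab9-luciferase, treated 24 h with compound at 37 °C, then lysed with luciferase reagent for 10 min at ambient before reading.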
SMN2 splice enh – SMN2 splice variant enhancement | HEK293 SMN2-luciferase splicing reporter, luminescence, 30-36 h | Potency, µM (top dose mostly 46.1 µM), for the others: at the highest dose activity change, positive = activation, most hits filed as activators | actives 2.8% (n = 210,000) | AID 1458; also: % of control where 0% means no effect; nearly all actives have a fitted effect of over 55% in size
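qHTS luciferase splicing reporter: luminescence rises when SMN2 exon 7 is included in transfected HEK293 cells. Compound exposure lasted 30-36 h at 37C, with 4.5 mM final sodium butyrate as control, followed by a ONE-Glo read.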
ELG1 genotoxic – genotoxicity induction in ELG1-luciferase HEK293T cells; AID 504466; Potency, µM (doses to about 46 µM), inactives show at the highest dose activity change, positive = activation, most hits filed as activators; HEK293T ELG1-luciferase reporter, luminescence, 16 h; actives 1.3% (n = 330,000); also: % of control where 0% means no effect; nearly all actives have a fitted effect of over 60% in size
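After overnight (16 hr) compound treatment at 37 °C, ELG1-luciferase HEK293T cells were lysed with ONE-Glo; luminescence quantified 30 min later at room temperature.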
FLuc counter – counter-screen for miR-21 project: firefly luciferase inhibitors or activators | P08659 | purified FLuc, Km substrates, luminescence inhibition | Potency, µM (highest dose often 57.5 µM), inactives show at the top dose activity change, negative = inhibition, most hits filed as inhibitors | actives 6.9% (n = 360,000);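 also: plate controls were vehicle for no effect and reference inhibitor for full effect; nearly all actives have a fitted effect of over 55% in size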
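Purified P. pyralis luciferase, 10 nM final, with Km-level 10 uM D-luciferin and 10 uM ATP in 50 mM Tris acetate pH 7.5, 10 mM Mg acetate, 0.01% Tween-20, 0.05% BSA; 6-point qHTS titration about 60 µM downward; luminescence read.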
NPC1 prom act – activates the NPC1 promoter. Huh7 NPC1 promoter luciferase reporter, 24 h. Potency, µM (doses to about 9.22 µM), inactives show at the top dose activation, hits mostly activators. actives 2.4% (n = 320,000). AID 485313; also: % of control where 0% means no effect; nearly all actives have a fitted effect of over 60% in size
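Cells: Huh7 expressing luciferase under the NPC1 promoter, 1500/well. Seeded 2 h, compound added, incubated 24 h at 37 °C. Luciferase reagent, 10 min ambient, then luminescence.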
Active calls of the source: *. Calls follow the shape of the dose curve; as a rule, active = well fitted curve in the direction sought with a large enough effect; inconclusive = small, poorly fitted or top-dose-only effect, or another doubt; inactive = no such curve, though single readings can be large; an effect the other way counts as inactive or inconclusive. Potency is read from the fitted curve at half-maximal effect.

Screening O=C(CCS(=O)(=O)c1ccc(F)cc1)Nc1nc(-c2ccncc2)cs1 returned Rab9 promoter act 0%, ELG1 genotoxic -6%, FLuc counter -17% and NPC1 prom act -16%.
For CCCC(=O)c1cc2c(cc1NC(=O)c1cccs1)OCCO2 the results were Rab9 promoter act 14%, SMN2 splice enh -3%, ELG1 genotoxic 2%, FLuc counter -7% and NPC1 prom act -1%.
Screening CCc1ccc(OCC(=O)Nc2ccc(S(=O)(=O)Nc3onc(C)c3C)cc2)cc1 returned SMN2 splice enh -3% and FLuc counter 12µM*.
O=C(O)CCC(=O)OCc1c(-c2ccccc2)ncc2ccccc12 was read as Rab9 promoter act 0%, ELG1 genotoxic 0%, FLuc counter -12% and NPC1 prom act 1%.
For CCOc1ccccc1CNC(=O)c1ccc2nc(N3CCC(C)CC3)sc2c1 the results were SMN2 splice enh -3% and FLuc counter inconclusive.
Screening Cc1cc(C(=O)Nc2ccc3c(c2)OCCO3)c2ccccc2n1 returned Rab9 promoter act 2%, SMN2 splice enh -18%, ELG1 genotoxic 8%, FLuc counter -3% and NPC1 prom act 1%.
For Cc1noc(NS(=O)(=O)c2ccc(N/C=C/C(=O)c3ccc(F)cc3)cc2)c1C the results were Rab9 promoter act 17%, SMN2 splice enh -27%, ELG1 genotoxic -5%, FLuc counter 21µM* and NPC1 prom act 5%.
`CCOC(=O)c1cnc(SCc2cccc3ccccc23)nc1N` gave Rab9 promoter act 3%, SMN2 splice enh 6%, ELG1 genotoxic 8%, FLuc counter inconclusive and NPC1 prom act -4%.
Screening Oc1ccc2ccccc2c1CNc1ccc(Br)cn1 returned Rab9 promoter act 1%, ELG1 genotoxic 13%, FLuc counter 24µM* and NPC1 prom act -3%.
Screening COCCNc1c(-c2cc3ccc(C)c(C)c3[nH]c2=O)nc2ccccn12 returned Rab9 promoter act 0.71µM*, ELG1 genotoxic inconclusive, FLuc counter 3.4µM* and NPC1 prom act 2.5µM*.
For Nc1ccc(C2=Nc3cccc4cccc(c34)N2)cc1 the results were Rab9 promoter act 9%, ELG1 genotoxic -1%, FLuc counter 21µM* and NPC1 prom act 21%.
For O=C(Nc1nc2c(s1)CCCC2)c1ccc2ncsc2c1 the results were Rab9 promoter act inconclusive, SMN2 splice enh 0.5µM*, ELG1 genotoxic inconclusive, FLuc counter 2.4µM* and NPC1 prom act inconclusive.
For Cc1ccc2[nH]c(C)c(/C=N/Nc3nc4ccccc4s3)c2c1 the results were Rab9 promoter act -3%, SMN2 splice enh 7%, ELG1 genotoxic 0%, FLuc counter inconclusive and NPC1 prom act 15%.
Screening CCN(CC)S(=O)(=O)c1nnc(NC(=O)COc2ccc(Cl)cc2)s1 returned FLuc counter 2.4µM*.
O=C(CSc1nnc(COc2ccccc2)o1)N1CCCC1 was read as Rab9 promoter act -1%, ELG1 genotoxic 5%, FLuc counter -1% and NPC1 prom act 2%.
O=C(CCSc1ccccc1)N1CCN(c2ccccc2)CC1 was read as Rab9 promoter act 2.8µM*, SMN2 splice enh 22µM*, ELG1 genotoxic inconclusive, FLuc counter 19µM* and NPC1 prom act 2.8µM*.
`COc1ccccc1C(=O)NC(=S)Nc1ccccc1N1CCCC1` gave Rab9 promoter act 22%, ELG1 genotoxic 10%, FLuc counter 0% and NPC1 prom act 18%.
Screening O=C(Nc1nncs1)c1cc2c(s1)CCC2 returned Rab9 promoter act 2.8µM*, SMN2 splice enh inconclusive, ELG1 genotoxic inconclusive, FLuc counter 6.7µM* and NPC1 prom act inconclusive.
